The panel holds about 83,000 compounds, 20% with a hit somewhere; the sample as a whole holds those more often.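 Single-dose data. Exposure time 48 hours. Values below 10 considered active.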 The source made the active and inactive calls.
The compounds below were run on HL-60(TB) leukemia (assay: NCI-60 one-dose screen, 48 h (100 = growth as untreated, 0 = no growth, -100 = all killed)). Details: 10 µM unless noted.

| SMILES | growth |
| --- | --- |
| O=C(O)CCCc1ccccc1 | 109% (inactive) |
| O=C(NNc1ccc(-c2ccccc2)nn1)c1ccc(F)cc1 | 96.7% (inactive) |
| CC1=NOCC(=O)N1 | 104% (inactive) |
| COc1cc(/C=C/c2c(C(C)=O)c(C)nc3ccccc23)cc(OC)c1OC | 0.0645% (active) |
| COc1cc2c(c(OC)c1OC)CCC(c1cccc(C(=O)Nc3ccc([N+](=O)[O-])cc3)c1)O2 (stereo not given) | 38.8% (inactive) |
| COc1ccc(Cn2cc(C(=O)N=Nc3c(O)[nH]c4c(Cl)cccc34)nn2)cc1 | 97.4% (inactive) |
| CC(=O)C1C(=O)C(=O)N(c2cccc([N+](=O)[O-])c2)C1=O (stereo not given) | 103% (inactive) |
| Cc1ccc(N=Nc2c(N)nn(-c3ccccc3)c2N)cc1 | 17.5% (inactive) |
| OCCOCC(F)(F)F | -0.411% (active) |
| O=C1NC(=Nc2ccc(O)cc2)S/C1=C\c1cccc(Cl)c1 | 22.9% (inactive) |
| CCCC(c1nnnn1C1CCCCC1)N1CCN(C(=O)c2ccco2)CC1 (stereo not given) | 12.6% (inactive) |
| O=[N+]([O-])c1c(O)c(Cl)cc(Cl)c1Cl | 92.1% (inactive) |
| O=C(N/N=C\c1c(O)ccc2ccccc12)C1CC1 | 1.22% (active) |
| Cc1cc(=O)oc2cc(O)cc(O)c12 | 109% (inactive) |
| c1ccc([Se]CCCN2CCN(CCC[Se]c3ccccc3)CC2)cc1 | 105% (inactive) |
| COc1cc(/C=C2\CN(C)C/C(=C\c3cc(CN4CCOCC4)c(O)c(OC)c3)C2=O)cc(CN2CCOCC2)c1O | 32.6% (inactive) |
| O=S(=O)(O)c1ccc2cc(O)ccc2c1 | 100% (inactive) |
| CN1C(=O)N(C)C2C1NN=c1s/c(=C\C=C\c3ccccc3)c(=O)n12 (stereo not given) | 17.1% (inactive) |
| c1csc(-c2cc(-c3cc(-c4cccs4)[nH]n3)n[nH]2)c1 | 87.1% (inactive) |
| CCCCCCCCOC(=O)c1ccccn1 | 119% (inactive) |

| SMILES | growth |
| --- | --- |
| CC(C)CC(NC(=O)CN(Cc1ccccc1)S(C)(=O)=O)C(=O)O (stereo not given) | 94.8% (inactive) |
| COc1cc(NS(C)(=O)=O)ccc1Nc1c2ccc([N+](=O)[O-])cc2nc2c(C)cccc12 | -26.6% (active) |
| CN(C)CN1CCN(c2ccc3nc(-c4ccc5nc(-c6ccc(C(F)(F)F)cc6)[nH]c5c4)[nH]c3c2)CC1 | 59.6% (inactive) |
| Cn1nnnc1-c1ccc(N)cc1 | 94.4% (inactive) |
| C[C@H]1[C@H](C)CC[C@]2(C(=O)O)CC[C@]3(C)C(=CC[C@@H]4[C@@]5(C)C/C(=C/c6ccco6)C(=O)C(C)(C)[C@@H]5CC[C@]43C)[C@H]12 | -3.02% [100 µM] (active) |
| COc1ccc(-c2nn(-c3cccc(Cl)c3)cc2-c2cc(-c3ccc(Br)cc3)[nH]c(=O)c2C#N)cc1 | 101% (inactive) |
| Cc1cc(N[C@@H]2CCC[C@H](Nc3ccnc4cc(Cl)ccc34)C2)nc(N2CCCCCC2)n1 | -72.5% (active) |
| O=C(c1ccccc1)C(Nc1ccccc1)c1ccccc1 (stereo not given) | 84% (inactive) |
| O=C(COc1ccc(Cl)cc1Cl)N1N=C(c2ccc(Cl)cc2Cl)CC1(O)c1cc(F)c(Cl)cc1Cl (stereo not given) | -97.5% (active) |
| Cc1cc(C(=O)Nc2cc(Nc3ncccc3-c3ncnc4nc[nH]c34)ccc2F)cc(C(F)(F)F)c1 | 25.1% (inactive) |
| Cc1cc2nc(CO)[nH]c2cc1C | 89.7% (inactive) |
| Cc1ccc(Cl)cc1NC(=O)CCl | 33% (inactive) |
| CC(=O)OCC1SC(OC(C)=O)C(NC(=O)/C=C/CCl)C(OC(C)=O)C1OC(C)=O (stereo not given) | 79.9% (inactive) |
| O=C(OC12CC3CC(CC(C3)C1)C2)c1ccc(NCc2cc(O)ccc2O)cc1 | -52.6% (active) |
| Brc1ccc([I+]c2ccc(Br)cc2)cc1 | -25.6% (active) |
| O=C(NN=C1CCCCC1)C(=O)NN=C1CCCCC1 | 81.5% (inactive) |
| Cc1ccc(/C=C(/C#N)n2nnc3ncccc32)cc1 | 0.0853% (active) |
| COc1cc(/C=C/C(=O)c2c(C)nc3ccccc3c2C)ccc1OCCCOc1cc2c(cc1OC)C(=O)N1CCC[C@H]1C=N2 | -33% (active) |
| C#C[C@]1(O)CC[C@H]2[C@@H]3CC=C4c5sc(Nc6cc(F)ccc6F)nc5CC[C@]4(C)[C@H]3CC[C@@]21C | -1.19% (active) |
| Cc1ccc(-c2nc3nc(-c4ccccc4)nc(N4CCCN(S(C)(=O)=O)CC4)c3o2)cc1 | 99.6% (inactive) |
